Data from the supplement of paper PMC13380429.
A number with no mark means an inactive call.

Tested on: Vero E6 infected with SARS-CoV-2
Test: inhibition of SARS-CoV-2 cytopathic effect; higher = more antiviral protection, active = above 15
Settings: 48 h

SMILES	inhibition of SARS-CoV-2 cytopathic effect (1 nM)	inhibition of SARS-CoV-2 cytopathic effect (8.33 nM)	inhibition of SARS-CoV-2 cytopathic effect (100 nM)	inhibition of SARS-CoV-2 cytopathic effect (833.33 nM)	inhibition of SARS-CoV-2 cytopathic effect (10000 nM)
CC(C)NC[C@@H](C(=O)N1CCN(c2ncnc3c2[C@H](C)C[C@H]3O)CC1)c1ccc(Cl)cc1	-0.34%	-0.39%	-0.29%	2.69%	1.98%
N[C@@H](CS)C(=O)O [L-cysteine]	1.7%	-1.19%	-0.65%	-1.16%	-5.76%
Cc1ccc(S(=O)(=O)OCC(=O)Nc2ccc(C(=O)O)c(O)c2)cc1 [STAT3-inhibitor-VI]	-0.14%	-0.23%	0.11%	-1.76%	1.39%
Cc1ccccc1OCC(O)CO (stereo not given) [mephenesin]	-1%	0.27%	0.3%	-0.01%	1.77%
CN1C(C(=O)Nc2ccccn2)=C(O)c2ccccc2S1(=O)=O [piroxicam]	0.3%	-0.73%	0.15%	0.8%	1.41%
Cc1cc(C(C#N)c2ccc(Cl)cc2)c(Cl)cc1NC(=O)c1cc(I)cc(I)c1O (stereo not given) [closantel]	0.26%	1.55%	1.07%	3.04%	5.87%
O=C(Nc1ccccc1)N[C@H]1C[C@H](C(=O)O)Nc2cc(Cl)cc(Cl)c21	-0.64%	-2.48%	0.61%	-0.05%	0.62%
CCN(C(=O)c1c(O)c2c(Cl)cccc2n(C)c1=O)c1ccccc1 [laquinimod]	1.55%	-0.45%	0.71%	-5.3%	-6.25%
CCC(=O)O[C@H](CC(=O)O)C[N+](C)(C)C [levocarnitine-propionate]	-0.81%	4.36%	0.32%	3.36%	0.31%
C=CC(=O)N1CCC[C@@H](n2nc(-c3ccc(Oc4ccccc4)cc3)c3c(N)ncnc32)C1 [ibrutinib]	-2.27%	-1.2%	0.01%	-0.37%	1.62%
CC(C)(O)CNc1nc(Nc2ccnc(C(F)(F)F)c2)nc(-c2cccc(C(F)(F)F)n2)n1 [enasidenib]	-2.39%	-0.28%	-1.11%	-2.37%	-1.07%
CN[C@@H](C)C(=O)N[C@H](C(=O)N1CCC[C@H]1C(=O)N[C@H]1c2ccccc2C[C@H]1OCC#CC#CCO[C@@H]1Cc2ccccc2[C@@H]1NC(=O)[C@@H]1CCCN1C(=O)[C@@H](NC(=O)[C@H](C)NC)C1CCCCC1)C1CCCCC1	0.65%	4.06%	1.35%	-6.56%	-3.86%
O=C(O)c1ccccc1-c1ccc(C(F)(F)F)cc1 [xenalipin]	-4.08%	1.65%	4.8%	4.27%	-2.23%
Clc1ccc2nsnc2c1NC1=NCCN1 [tizanidine]	2.21%	4.56%	1.5%	2.93%	0.03%
C[C@@H]1CC[C@@]2(NC1)O[C@H]1C[C@H]3[C@@H]4CC=C5C[C@@H](O[C@@H]6O[C@H](CO)[C@@H](O[C@@H]7O[C@@H](C)[C@H](O)[C@@H](O)[C@H]7O)[C@H](O)[C@H]6O[C@@H]6O[C@@H](C)[C@H](O)[C@@H](O)[C@H]6O)CC[C@]5(C)[C@H]4CC[C@]3(C)[C@H]1[C@@H]2C [solamargine]	-1.13%	-0.16%	0.07%	-3.82%	-15.1%
Clc1ccc(Nc2nnc(Cc3ccncc3)c3ccccc23)cc1 [vatalanib]	0.19%	-1.32%	0.29%	3.79%	1.06%
CC(=O)Nc1c(I)c(C(=O)O)c(I)c(N(C)C(C)=O)c1I [metrizoic-acid]	-1.11%	0.34%	0.21%	2.48%	1.65%
COc1ccc2cccc(CCNC(C)=O)c2c1 [agomelatine]	-0.83%	0.82%	-2.18%	-1.63%	0.7%
Clc1cccc(-n2nnnc2NCc2ccccc2Oc2ccccn2)c1Cl	1.27%	-1.76%	-3.85%	0.18%	1.67%

SMILES	inhibition of SARS-CoV-2 cytopathic effect (1 nM)	inhibition of SARS-CoV-2 cytopathic effect (8.33 nM)	inhibition of SARS-CoV-2 cytopathic effect (100 nM)	inhibition of SARS-CoV-2 cytopathic effect (833.33 nM)	inhibition of SARS-CoV-2 cytopathic effect (10000 nM)
O=C(NCc1ccc(F)cc1)N1CCN2C(=O)OC(c3ccccc3)(c3ccccc3)[C@@H]2C1 (racemic)	1.17%	1.29%	3.05%	3.22%	-6.01%
C=CCc1ccc(O)c(-c2cc(CC=C)ccc2O)c1 [magnolol]	-1.26%	1.55%	1.32%	-2.87%	-1.19%
COc1ccc(Cl)cc1C(=O)NCCc1ccc(C(=O)O)cc1 [meglitinide]	2.2%	0.5%	1.3%	0.11%	1.33%
CCCN(CCc1cccs1)[C@H]1CCc2c(O)cccc2C1 [rotigotine]	0.32%	-0.89%	1.13%	-1.26%	-6.53%
CC(C)(C)CC(C)(C)c1ccc(OCCOCC[N+](C)(C)Cc2ccccc2)cc1 [benzethonium]	-8.35%	-10.6%	-12.9%	-9.21%	-15.1%
CCCCCCCCCCCCCCCC(=O)C(F)(F)F	-1.4%	0.3%	-10.8%	-13.2%	-0.25%
Cc1ccc(C)c([C@H](O)CNC(C)C)c1 [benzenemethanol,-2,5-dimethyl-[[(1-methylethyl)amino]methyl]]	-1.13%	2.02%	0.03%	0.15%	1.34%
CCN(CC)CCCC(C)Nc1c2ccc(Cl)cc2nc2ccc(OC)cc12 (stereo not given) [mepacrine]	3.59%	0.39%	5.65%	5.16%	-17.4%
Nc1ccc(C(=O)Oc2ccccc2)c(O)c1 [phenyl-aminosalicylate]	-11%	-5.77%	-10.6%	-10.7%	-9.73%
Cn1cc(C2=C(c3cn(CCCSC(=N)N)c4ccccc34)C(=O)NC2=O)c2ccccc21 [bisindolylmaleimide-IX]	-1.28%	-0.79%	-3.04%	1%	-1.54%
CC(C)[C@]12O[C@H]1[C@@H]1O[C@]13[C@]1(O[C@H]1C[C@H]1C4=C(CC[C@@]13C)C(=O)OC4)[C@@H]2O [triptolide]	-1.16%	-2.32%	-12.1%	-9.06%	-8.11%
CCOc1c(N2CCOCC2)cnn(C)c1=O [emorfazone]	-7.19%	-6.29%	-2.95%	-0.94%	0.67%
C[Se]C[C@H](N)C(=O)O [Se-methylselenocysteine]	2.05%	1.18%	0.23%	0.93%	1.8%
Clc1ccccc1CNC[C@H]1CC[C@H](CNCc2ccccc2Cl)CC1	-1.74%	-2.28%	-1.13%	-3.17%	16.4% (active)
CC1(C)Cc2c(-c3ccccc3)c(-c3ccc(Cl)cc3)c(CC(=O)O)n2C1 [licofelone]	-2.87%	2.92%	4.49%	3.45%	2.49%
O=c1c(-c2ccc(O)cc2)coc2c([C@@H]3O[C@H](CO)[C@@H](O)[C@H](O)[C@H]3O)c(O)ccc12 [puerarin]	-2.73%	-3.08%	-2.16%	2.34%	-0.84%
Cc1cc(C)cc(OCC2CNC(=O)O2)c1 (stereo not given) [metaxalone]	-1.78%	-2.7%	-1.26%	1.04%	-0.42%
CCN1CCN(c2cc(-c3ccc(F)cc3)c3c(n2)CCCCCC3)CC1 [blonanserin]	3.34%	2.25%	-2.9%	-0.44%	-3.59%
COc1ccc(C(=O)c2ccccc2O)c(O)c1 [dioxybenzone]	1.95%	-0.38%	-1.57%	-0.76%	2.94%
